According to the supplement of paper PMC8728848:
This is one part of a sample in which the strongest signals are shown more often than they occur.

Tests used:
Test in all cases: glycan array binding signal (z-score within array); higher = stronger binding
Conditions in all cases: glycan notation: IUPAC condensed, linker removed
Fuc(a1-2)Gal(b1-4)Glc = target: Fuc(a1-2)Gal(b1-4)Glc
Method in brief: (§1)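 The Consortium for Functional Glycomics database supplied 3228 glycan arrays, of which those lacking an available protein sequence were dropped. The binding signal, a within-array Z-score, was averaged across arrays of the same protein sequence and across linkers. Negative scores can be read as non-binding.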

Fuc(a1-2)Gal(b1-4)GlcNAc = target: Fuc(a1-2)Gal(b1-4)GlcNAc
Method in brief: as §1

[1] = target: Fuc(a1-2)Gal(b1-4)GlcNAc(b1-3)GalNAc
Method in brief: as §1

[2] = target: Fuc(a1-2)Gal(b1-4)GlcNAc(b1-3)[Fuc(a1-3)[Gal(b1-4)]GlcNAc(b1-6)]Gal(b1-4)Glc
Method in brief: as §1

[3] = target: Fuc(a1-2)Gal(b1-4)[Fuc(a1-3)]GlcNAc(b1-2)[Fuc(a1-2)Gal(b1-4)[Fuc(a1-3)]GlcNAc(b1-4)]Man(a1-3)[Fuc(a1-2)Gal(b1-4)[Fuc(a1-3)]GlcNAc(b1-2)Man(a1-6)]Man(b1-4)GlcNAc(b1-4)GlcNAc
Method in brief: as §1

[4] = target: Fuc(a1-2)Gal(b1-4)[Fuc(a1-3)]GlcNAc(b1-3)Gal(b1-4)[Fuc(a1-3)]GlcNAc(b1-3)Gal(b1-4)[Fuc(a1-3)]GlcNAc
Method in brief: as §1

[5] = target: Fuc(a1-2)[Gal(a1-3)]Gal(b1-3)GlcNAc(b1-6)GalNAc
Method in brief: as §1

[6] = target: Fuc(a1-2)[Gal(a1-3)]Gal(b1-4)GlcNAc(b1-3)[Fuc(a1-2)[Gal(a1-3)]Gal(b1-4)GlcNAc(b1-6)]GalNAc
Method in brief: as §1

[7] = target: Fuc(a1-2)[GalNAc(a1-3)]Gal(b1-3)GlcNAc
Method in brief: as §1

[8] = target: Fuc(a1-2)[GalNAc(a1-3)]Gal(b1-4)GlcNAc(b1-2)Man
Method in brief: as §1

[9] = target: Fuc(a1-2)[GalNAc(a1-3)]Gal(b1-4)[Fuc(a1-3)]GlcNAc(b1-3)GalNAc
Method in brief: as §1

[10] = target: Fuc(a1-3)[Gal(b1-4)]Glc6S
Method in brief: as §1

[11] = target: Fuc(a1-3)[Gal(b1-4)]GlcNAc(b1-2)Man
Method in brief: as §1

Fuc(a1-4)GlcNAc = target: Fuc(a1-4)GlcNAc
Method in brief: as §1

Gal(a1-3)Gal(b1-3)GlcNAc = target: Gal(a1-3)Gal(b1-3)GlcNAc
Method in brief: as §1

[12] = target: Gal(b1-4)GlcNAc(b1-2)Man(a1-6)Man(b1-4)GlcNAc(b1-4)GlcNAc
Method in brief: as §1

[13] = target: Gal(b1-4)GlcNAc(b1-3)Gal(b1-4)GlcNAc(b1-3)[Gal(b1-4)GlcNAc(b1-3)Gal(b1-4)GlcNAc(b1-6)]GalNAc
Method in brief: as §1

GalNAc(a1-3)GalNAc = target: GalNAc(a1-3)GalNAc
Method in brief: as §1

GalNAc(b1-4)GlcNAc = target: GalNAc(b1-4)GlcNAc
Method in brief: as §1

[14] = target: GalNAc(b1-4)GlcNAc(b1-2)Man
Method in brief: as §1

GalNAc(b1-4)GlcNAc6S = target: GalNAc(b1-4)GlcNAc6S
Method in brief: as §1

GalNAc3S(b1-4)GlcNAc3S = target: GalNAc3S(b1-4)GlcNAc3S
Method in brief: as §1

Glc(b1-4)Glc = target: Glc(b1-4)Glc
Method in brief: as §1

GlcA(b1-6)Gal = target: GlcA(b1-6)Gal
Method in brief: as §1

[15] = target: GlcNAc(b1-3)Gal(b1-4)GlcNAc(b1-3)Gal(b1-4)GlcNAc(b1-2)[GlcNAc(b1-3)Gal(b1-4)GlcNAc(b1-3)Gal(b1-4)GlcNAc(b1-6)]Man(a1-6)[GlcNAc(b1-3)Gal(b1-4)GlcNAc(b1-3)Gal(b1-4)GlcNAc(b1-2)Man(a1-3)]Man(b1-4)GlcNAc(b1-4)[Fuc(a1-6)]GlcNAc
Method in brief: as §1

[16] = target: GlcNAc(b1-3)Gal(b1-4)GlcNAc(b1-3)Gal(b1-4)GlcNAc(b1-3)Gal(b1-4)GlcNAc(b1-2)[GlcNAc(b1-3)Gal(b1-4)GlcNAc(b1-3)Gal(b1-4)GlcNAc(b1-3)Gal(b1-4)GlcNAc(b1-6)]Man(a1-6)[GlcNAc(b1-3)Gal(b1-4)GlcNAc(b1-3)Gal(b1-4)GlcNAc(b1-3)Gal(b1-4)GlcNAc(b1-2)Man(a1-3)]Man(b1-4)GlcNAc(b1-4)[Fuc(a1-6)]GlcNAc
Method in brief: as §1

[17] = target: GlcNAc(b1-3)Gal(b1-4)GlcNAc(b1-3)GalNAc
Method in brief: as §1

[18] = target: GlcNAc(b1-3)[GlcNAc(b1-4)][GlcNAc(b1-6)]GlcNAc
Method in brief: as §1

[19] = target: GlcNAc(b1-6)Gal(b1-4)GlcNAc
Method in brief: as §1

[20] = target: Man(a1-3)[Man(a1-6)]Man(b1-4)GlcNAc(b1-4)[Fuc(a1-6)]GlcNAc
Method in brief: as §1

[21] = target: Neu5Ac(a2-3)Gal(b1-3)GalNAc(b1-4)[Neu5Ac(a2-8)Neu5Ac(a2-3)]Gal(b1-4)Glc
Method in brief: as §1

[22] = target: Neu5Ac(a2-3)Gal(b1-4)GlcNAc(b1-2)[Neu5Ac(a2-3)Gal(b1-4)GlcNAc(b1-4)]Man(a1-3)[GlcNAc(b1-4)][Neu5Ac(a2-3)Gal(b1-4)GlcNAc(b1-4)Man(a1-6)]Man(b1-4)GlcNAc(b1-4)GlcNAc
Method in brief: as §1

[23] = target: Neu5Ac(a2-3)Gal(b1-4)[Fuc(a1-3)]GlcNAc
Method in brief: as §1

[24] = target: Neu5Ac(a2-3)Gal(b1-4)[Fuc(a1-3)]GlcNAc6S
Method in brief: as §1

[25] = target: Neu5Ac(a2-6)Gal(b1-4)GlcNAc(b1-2)Man(a1-3)[Neu5Ac(a2-6)Gal(b1-4)GlcNAc(b1-2)Man(a1-6)]Man(b1-4)GlcNAc(b1-4)[Fuc(a1-6)]GlcNAc
Method in brief: as §1

[26] = target: Neu5Ac(a2-6)Gal(b1-4)GlcNAc(b1-2)Man(a1-6)[Gal(b1-4)GlcNAc(b1-2)Man(a1-3)]Man(b1-4)GlcNAc(b1-4)GlcNAc
Method in brief: as §1

[27] = target: Neu5Ac(a2-6)Gal(b1-4)GlcNAc(b1-3)Gal(b1-4)GlcNAc(b1-3)GalNAc
Method in brief: as §1

[28] = target: Neu5Ac(a2-8)Neu5Ac(a2-3)Gal(b1-3)GalNAc(b1-4)[Neu5Ac(a2-3)]Gal(b1-4)Glc
Method in brief: as §1

[29] = target: Neu5Ac(a2-8)Neu5Ac(a2-3)[Gal(b1-3)GalNAc(b1-4)]Gal(b1-4)Glc
Method in brief: as §1

Neu5Ac(b2-6)GalNAc = target: Neu5Ac(b2-6)GalNAc
Method in brief: as §1

[30] = target: Neu5Ac9Ac(a2-3)Gal(b1-3)GlcNAc
Method in brief: as §1

[31] = target: Neu5Gc(a2-3)Gal(b1-4)GlcNAc(b1-3)Gal(b1-4)GlcNAc(b1-2)Man(a1-3)[Neu5Gc(a2-3)Gal(b1-4)GlcNAc(b1-3)Gal(b1-4)GlcNAc(b1-2)Man(a1-6)]Man(b1-4)GlcNAc(b1-4)GlcNAc
Method in brief: as §1

[32] = target: Neu5Gc(a2-6)Gal(b1-4)GlcNAc
Method in brief: as §1

B1: SP16663B-bot-321-25-321 (Bacteroides ovatus) (protein)
chain: DDDDEVTMNSKFYLSTKVFPVDSYEASLSVILKDNSVVVNELQPNYRFVACATERLSKDVKITADSDDNLVSAYNKANDTEYNILPAENYSFTNKTVTIENGESVSGDSIKIELLNVGSLTTEGGYLLPVTISSIEGNNLDALSSNRGVVYLKIQNIHVNVESGQPAEGTLIADRSGWTVKVAPTTRGDAKNLIDGTNSDVARDGGAEYWLTVDIGKVQTLTGIRNKCYASSYSPTAVEVFTSSDGAKWKSIGAVTISKSGTQYIKFSKAVETRYLKYYVKQGPNTVSLTEFDLYAK
Fuc(a1-2)Gal(b1-4)Glc
  glycan array binding signal (z-score): -0.653
Fuc(a1-2)Gal(b1-4)GlcNAc
  glycan array binding signal (z-score): -0.156
[1]
  glycan array binding signal (z-score): -0.106
[2]
  glycan array binding signal (z-score): -0.632
[3]
  glycan array binding signal (z-score): -0.394
[4]
  glycan array binding signal (z-score): -0.007
[5]
  glycan array binding signal (z-score): -0.437
[6]
  glycan array binding signal (z-score): 1.9
[7]
  glycan array binding signal (z-score): 0.071
[8]
  glycan array binding signal (z-score): 1.04
[9]
  glycan array binding signal (z-score): 0.604
[10]
  glycan array binding signal (z-score): 1.36
[11]
  glycan array binding signal (z-score): 0.558
Fuc(a1-4)GlcNAc
  glycan array binding signal (z-score): 21.5
Gal(a1-3)Gal(b1-3)GlcNAc
  glycan array binding signal (z-score): 0.607
[12]
  glycan array binding signal (z-score): -0.62
[13]
  glycan array binding signal (z-score): 1.04
GalNAc(a1-3)GalNAc
  glycan array binding signal (z-score): -0.141
GalNAc(b1-4)GlcNAc
  glycan array binding signal (z-score): 1.29
[14]
  glycan array binding signal (z-score): 1.72
GalNAc(b1-4)GlcNAc6S
  glycan array binding signal (z-score): -0.779
GalNAc3S(b1-4)GlcNAc3S
  glycan array binding signal (z-score): -0.087
Glc(b1-4)Glc
  glycan array binding signal (z-score): 0.122
GlcA(b1-6)Gal
  glycan array binding signal (z-score): 0.013
[15]
  glycan array binding signal (z-score): 2.65
[16]
  glycan array binding signal (z-score): 1.28
[17]
  glycan array binding signal (z-score): -0.536
[18]
  glycan array binding signal (z-score): -0.112
[19]
  glycan array binding signal (z-score): 1.33
[20]
  glycan array binding signal (z-score): 0.967
[21]
  glycan array binding signal (z-score): 0.469
[22]
  glycan array binding signal (z-score): -0.146
[23]
  glycan array binding signal (z-score): -0.258
[24]
  glycan array binding signal (z-score): -0.406
[25]
  glycan array binding signal (z-score): 0.583
[26]
  glycan array binding signal (z-score): -0.492
[27]
  glycan array binding signal (z-score): -0.34
[28]
  glycan array binding signal (z-score): -0.244
[29]
  glycan array binding signal (z-score): 0.154
Neu5Ac(b2-6)GalNAc
  glycan array binding signal (z-score): -0.878
[30]
  glycan array binding signal (z-score): 0.033
[31]
  glycan array binding signal (z-score): -0.142
[32]
  glycan array binding signal (z-score): 0.696
